Assay outcomes (PubChem)
Hits are enriched below; roughly 8.1% of the tested compounds scored in any of these assays.
MCF10A rerep: A quantitative high throughput screen for small molecules that induce DNA re-replication in MCF 10a normal breast cells; MCF 10A DNA re-replication, Hoechst nuclear intensity, 48 h; Potency, µM (highest dose often 46.1 µM), for the others: at the highest dose activity, positive = re-replication, most hits filed as activators; 2.9% of 350,000 active; AID 624296, 2012; further: % of control where 0% means no effect; nearly all actives have a fitted effect of over 50% in size
ELG1 repair inh: qHTS screen for small molecules that inhibit ELG1-dependent DNA repair in human embryonic kidney (HEK293T) cells expressing luciferase-tagged ELG1. HEK293T ELG1-luciferase reporter, luminescence, 16 h; DNA damage induced by 5-fluorouridine. Potency, µM (top dose mostly 46.1 µM), for inactives: at the top dose activity change, negative = inhibition, actives largely listed as inhibitors. 2.3% of 330,000 active. AID 504467, 2011; further: on the % scale 0 is the no-effect control and ±100 the full control effect; nearly all actives have a fitted effect of over 55% in size
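HEK293T cells expressing luciferase-tagged ELG1 (2,000/well) received 5-Fluorouridine plus compound or DMSO for 16 hr at 37 °C. Luciferase was read by ONE-Glo luminescence after 30 min at room temperature.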
KB-V1 cytotox: qHTS assay for MDR1-selective chemotherapeutics: Primary screen using the drug-selected MDR subline cells KB-V1 | KB-V1 MDR cells viability, CellTiter-Glo, 72 h | Potency, µM (highest dose often 46.1 µM), hits mostly cytotoxic | 3.4% of 400,000 active | AID 1347076, 2019; further: on the % scale 0 is the no-effect control and ±100 the full control effect; nearly all actives have a fitted effect of over 60% in size
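Readout: CellTiter-Glo luminescence, 10 min after addition. Cells: KB-V1 MDR subline, 72 h at 37 degrees C with compound. Analysis: corrected, normalized data fitted to concentration-effect curves.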
KB-3-1 cytotox: qHTS assay for MDR1-selective chemotherapeutics: Primary screen using the parental adenocarcinoma cell KB-3-1. KB-3-1 viability, CellTiter-Glo ATP luminescence, 72 h. Potency, µM (titrated, usually from 46.1 µM), usual class: cytotoxic. 1.4% of 400,000 active. AID 1347075, 2019; further: on the % scale 0 is the no-effect control and ±100 the full control effect; nearly all actives have a fitted effect of over 60% in size
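Cytotoxicity measured as CellTiter-Glo luminescence after 72 h at 37 C. Compound titrations were pinned onto drug-naive KB-3-1 parental adenocarcinoma cells grown in DMEM with 10% FBS, and normalized data fitted to concentration-response curves.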
SW480 rerep: A quantitative high throughput screen for small molecules that induce DNA re-replication in SW480 colon adenocarcinoma cells; SW480 DNA re-replication, Hoechst DNA content imaging, 48 h; Potency, µM (series often up to 46.1 µM), for inactives: at the highest dose re-replication activation, hits mostly activators; 1.8% of 340,000 active; AID 624297, 2012; further: % of control where 0% means no effect; nearly all actives have a fitted effect of over 55% in size
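Readout is total intensity of Hoechst-stained nuclei, excited at 405 nm and collected at 500-530 nm. Compound treatment lasted 48 hr at 37 C in 5% CO2 before staining.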
* hit, by the source's call. The call rests on the fitted dose curve; in most records, active means well fitted curve in the direction sought with a large enough effect; inconclusive means small, poorly fitted or top-dose-only effect, or another doubt; inactive means no such curve, though single readings can be large; an effect the other way counts as inactive or inconclusive. Potency means the concentration at half of the fitted maximal effect.

`Cc1nc(N2CCOCC2)c2c(C)c(C(=O)Nc3ccccc3Cl)sc2n1` gave MCF10A rerep -10%, ELG1 repair inh 5%, KB-V1 cytotox inactive, KB-3-1 cytotox inactive and SW480 rerep -2%.
For CCCn1nnnc1-c1ccc(Cl)cc1 the results were MCF10A rerep 0%, ELG1 repair inh -19%, KB-V1 cytotox inactive, KB-3-1 cytotox inactive and SW480 rerep -7%.
Cc1ccc(C(C)C)c(OCC(=O)Nc2ccc(N3CCOCC3)cc2N2CCOCC2)c1 was read as MCF10A rerep inconclusive, ELG1 repair inh 18µM*, KB-V1 cytotox inactive, KB-3-1 cytotox inconclusive and SW480 rerep -2%.
Screening NS(=O)(=O)c1ccc(CCNC(=O)C2CCN(S(=O)(=O)c3cnc[nH]3)CC2)cc1 returned MCF10A rerep 21µM*, ELG1 repair inh inconclusive, KB-V1 cytotox inactive, KB-3-1 cytotox inactive and SW480 rerep inconclusive.
For COc1ccc(-c2nc3ccc(N4CCCC4)cc3c(=O)[nH]2)cc1OC the results were MCF10A rerep 23µM*, ELG1 repair inh -11%, KB-V1 cytotox inconclusive, KB-3-1 cytotox inconclusive and SW480 rerep 11µM*.
For CCCCNC(=O)CCn1c(=O)c2ccccc2n(Cc2cccc(Cl)c2)c1=O the results were KB-V1 cytotox inactive and KB-3-1 cytotox inactive.
Screening O=C(/C=C/c1cn(CC(O)CN2CCCCC2)c2ccccc12)c1ccccc1 (stereo unspecified) returned MCF10A rerep 21µM*, ELG1 repair inh -14%, KB-V1 cytotox inactive, KB-3-1 cytotox inactive and SW480 rerep 21µM*.
For COC(=O)[C@]12CCCCC=C1N(CCc1ccc(OC)c(OC)c1)C(=O)[C@H](CC(=O)N1CCC(c3ccccc3)CC1)C2 the results were KB-V1 cytotox inconclusive and KB-3-1 cytotox inactive.
Screening COc1cccc(CNC(=O)c2cccc(S(=O)(=O)N3CCN(Cc4ccccc4)CC3)c2)c1 returned MCF10A rerep 6%, KB-V1 cytotox 15µM*, KB-3-1 cytotox inactive and SW480 rerep -3%.
`C=CC[C@@H]1C=C[C@H](O/N=C/c2ccc(C(=O)N3[C@H](c4ccc(C)cc4)[C@@H](C)CC[C@H]3C(=O)OC)cc2)[C@@H](CO)O1` gave MCF10A rerep inconclusive, ELG1 repair inh 18µM* and SW480 rerep inconclusive.
For COc1ccccc1NS(=O)(=O)c1cc(NC(=O)CCc2nc3ccccc3c(=O)[nH]2)ccc1C the results were MCF10A rerep 7%, ELG1 repair inh 13µM*, KB-V1 cytotox inactive, KB-3-1 cytotox inactive and SW480 rerep inconclusive.
Screening CCOC(=O)Cc1csc2nc(-c3ccccc3)nn12 returned MCF10A rerep -9%, ELG1 repair inh 23%, KB-V1 cytotox inactive, KB-3-1 cytotox inactive and SW480 rerep -7%.
For O=c1[nH]c2ccc(S(=O)(=O)Nc3ccc(-c4nnc5n4CCCCC5)cc3)cc2o1 the results were MCF10A rerep 0%, ELG1 repair inh 5%, KB-V1 cytotox inactive, KB-3-1 cytotox inactive and SW480 rerep 1%.
CCOC(=O)N1CCN(S(=O)(=O)c2ccc3c(c2)oc(=O)n3C)CC1 was read as MCF10A rerep 2%, ELG1 repair inh 10%, KB-V1 cytotox 23µM*, KB-3-1 cytotox inactive and SW480 rerep -2%.
O=C(CN(c1cccc(C(F)(F)F)c1)S(=O)(=O)c1ccc(Cl)c([N+](=O)[O-])c1)NCc1ccc(F)cc1 was read as MCF10A rerep 2.9µM*, ELG1 repair inh inconclusive, KB-V1 cytotox inactive, KB-3-1 cytotox inconclusive and SW480 rerep inconclusive.
Screening O=C(Nc1ccccc1C(=O)NCC1CCCO1)c1ccc(Cl)cc1 (stereo unspecified) returned MCF10A rerep -8%, ELG1 repair inh 12% and SW480 rerep 1%.
Screening C=CCNC(=O)C1CC1(c1ccccc1)c1ccccc1 (stereo unspecified) returned MCF10A rerep 3%, ELG1 repair inh 5%, KB-V1 cytotox 18µM*, KB-3-1 cytotox inactive and SW480 rerep -97%.
For COc1cc(-c2noc(C)c2C(=O)NCc2ccc(C)o2)cc(OC)c1OC the results were MCF10A rerep inconclusive, ELG1 repair inh -21%, KB-V1 cytotox inactive, KB-3-1 cytotox inactive and SW480 rerep 3%.
`COc1ccc(Cl)cc1Cn1c(C)c(C(=O)NCc2ccc(F)cc2)sc1=O` gave KB-V1 cytotox 15µM* and KB-3-1 cytotox inconclusive.
`COc1ccc(NC(=O)CSc2nnc(-c3ccccc3C)n2C)cc1` gave MCF10A rerep 8%, ELG1 repair inh inconclusive, KB-V1 cytotox 15µM*, KB-3-1 cytotox inactive and SW480 rerep -2%.
Screening CCOc1c(OC)ccc2c3c(c(=O)oc12)CCCC3 returned MCF10A rerep 15%, ELG1 repair inh -12%, KB-V1 cytotox 8.2µM*, KB-3-1 cytotox inactive and SW480 rerep -12%.
For NC(COCc1ccccc1)c1csc(Nc2nncc3ccccc23)n1 (stereo unspecified) the results were KB-V1 cytotox inconclusive and KB-3-1 cytotox inactive.
For COc1ccc(N2CC(NS(=O)(=O)c3cccnc3)CC2=O)cc1 (stereo unspecified) the results were MCF10A rerep -13%, ELG1 repair inh 2%, KB-V1 cytotox inactive, KB-3-1 cytotox inactive and SW480 rerep -10%.
Cc1cnc(NC(=O)c2nn(C)cc2[N+](=O)[O-])s1 was read as MCF10A rerep 4.1µM*, ELG1 repair inh 15%, KB-V1 cytotox inconclusive, KB-3-1 cytotox inconclusive and SW480 rerep 3.7µM*.
Cc1ccc(O)c(C(=O)c2cnn(C(=O)Cc3csc(C)n3)c2)c1 was read as MCF10A rerep inconclusive, ELG1 repair inh 16µM*, KB-V1 cytotox inconclusive, KB-3-1 cytotox inconclusive and SW480 rerep -1%.
For O=C(O)c1cnn2c(C(F)F)cc(C3CC3)nc12 the results were MCF10A rerep 2%, ELG1 repair inh 0%, KB-V1 cytotox inactive, KB-3-1 cytotox inactive and SW480 rerep -4%.
`Cc1ccc(NC(=O)Cn2nnc(-c3ccccc3NC(=O)c3cccs3)n2)cc1` gave MCF10A rerep 6.5µM*, ELG1 repair inh inconclusive, KB-V1 cytotox 1.3µM*, KB-3-1 cytotox 1µM* and SW480 rerep 3.7µM*.
`O=S(=O)(c1ccc(S(=O)(=O)N2CCCC2)cc1)N1CCCCCC1` gave MCF10A rerep 1%, ELG1 repair inh 2%, KB-V1 cytotox inactive, KB-3-1 cytotox inactive and SW480 rerep -5%.
`COc1ccc(NC(=O)CSc2nnc3ccc(-c4ccccn4)nn23)cc1` gave MCF10A rerep 2%, ELG1 repair inh -10%, KB-V1 cytotox inactive, KB-3-1 cytotox inactive and SW480 rerep -1%.
